PrP 5UTR inh – inhibition of PrP 5' UTR reporter expression; AID 488862; hit rate 0.35% among 340,000; cell-based PrP 5' UTR mRNA reporter, plate reader; inhibition, % (concentration not given with the values); in the data active = inhibition above about 52%; note: 0 = median of the neutral control wells
PrPC TRFRET – cell surface PrPC inhibition, primary TR-FRET screen. AID 720596. inhibition, % at 13.8 µM. TR-FRET read-out. hit rate 0.43% among 370,000. P04156; in the data active = inhibition above about 24%; note: 0% = median of the test wells and 100% = reference compound wells
PriA SSB inh – inhibitors of Klebsiella pneumoniae PriA binding to SSB C-terminal tail. AlphaScreen SSBct-PriA binding, biotinylated peptide. inhibition, % at 33 µM. hit rate 0.6% among 430,000. AID 1272365; in the data active = inhibition mostly above about 37%, no sharp cut-off; inactive = mostly below about 20%;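 note: plate controls were negative control peptide for no effect and reference peptide for full effect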
RecA intein inh – blocks M. tuberculosis RecA intein splicing. P9WHJ3. cell-free RecA intein splicing, fluorescence. inhibition, % (no concentration beside the values). hit rate 0.75% among 290,000. AID 2221; in the data active = inhibition above about 30%; inconclusive = no clear call, values can overlap the other calls;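 note: 0% = vehicle wells and 100% = reference inhibitor control wells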
Target sequence (P9WHJ3 whole entry, looked up): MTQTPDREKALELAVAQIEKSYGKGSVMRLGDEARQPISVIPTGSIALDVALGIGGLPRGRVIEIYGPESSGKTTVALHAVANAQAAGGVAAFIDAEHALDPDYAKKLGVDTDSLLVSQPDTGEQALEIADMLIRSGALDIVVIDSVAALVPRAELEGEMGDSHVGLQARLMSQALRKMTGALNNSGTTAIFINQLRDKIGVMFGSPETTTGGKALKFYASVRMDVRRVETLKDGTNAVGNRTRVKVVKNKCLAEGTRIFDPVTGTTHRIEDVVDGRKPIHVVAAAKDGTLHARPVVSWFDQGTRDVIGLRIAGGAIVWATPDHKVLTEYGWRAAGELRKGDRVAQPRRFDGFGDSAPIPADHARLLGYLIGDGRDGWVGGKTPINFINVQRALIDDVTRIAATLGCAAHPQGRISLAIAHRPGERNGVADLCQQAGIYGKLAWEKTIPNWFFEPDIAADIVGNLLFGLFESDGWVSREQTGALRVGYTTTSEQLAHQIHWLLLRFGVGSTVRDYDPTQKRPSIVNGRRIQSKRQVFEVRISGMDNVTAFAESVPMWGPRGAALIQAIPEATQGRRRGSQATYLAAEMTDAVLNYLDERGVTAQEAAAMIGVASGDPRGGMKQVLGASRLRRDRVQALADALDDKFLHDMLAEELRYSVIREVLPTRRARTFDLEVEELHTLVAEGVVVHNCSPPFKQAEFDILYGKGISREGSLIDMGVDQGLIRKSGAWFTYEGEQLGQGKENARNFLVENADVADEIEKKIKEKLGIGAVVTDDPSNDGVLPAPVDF
BJeLR viability – BJeLR cell viability loss; inhibition, % (concentration not given with the values); AID 1554; hit rate 0.17% among 300,000; BJeLR (HRASV12) viability, CellTiter-Glo ATP luminescence, 48 h; in the data active = inhibition above about 50%; inconclusive = no clear call, values can overlap the other calls
PfHsp40 rescue – restores yeast growth despite PfHsp40 toxicity. S. cerevisiae expressing PfHsp40, growth rescue, ATP luminescence. growth rescue, % at 12.5 µM. hit rate 0.68% among 340,000. AID 504582; in the data active = growth rescue above about 28%, passing the limit was not always enough; inconclusive = no clear call, values can overlap the other calls;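 note: yeast W303a lacking pdr1 and pdr3 grown in galactose medium; growth measured after three days at 30 °C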
PrP 5UTR single – prion 5' UTR mRNA inhibition, cherry-pick retest | shares compounds with PrP 5UTR inh | cell-based prion protein 5' UTR reporter, plate reader | inhibition, % at 2.5 µM | hit rate 48% among 1,100; in the data active = inhibition above about 54%; inconclusive = no clear call, values can overlap the other calls
The depositor's hits bear a star; i = inactive; ? = inconclusive; . = no result given. Hits are enriched below; roughly 1.9% of the tested compounds scored in any of these assays.

SMILES | PrP 5UTR inh | PrPC TRFRET | PriA SSB inh | RecA intein inh | BJeLR viability | PfHsp40 rescue | PrP 5UTR single
Cc1nc(COC(=O)c2ccc(S(=O)(=O)N3CCCC3)cc2)cs1 | 89* | -1 | -15 | 1 | 2 | -1 | -12
CN(C)c1ccc2c(c1)OC(N)=C(C#N)C2c1cccc(F)c1 (stereo unspecified) | 66* | . | 37 | -10 | 10 | 0 | 90*
CN(C)C(=O)c1cc(C(=O)c2ccccc2)c[nH]1 | -17 | 5 | -7 | -3 | 5 | 0 | .
COc1cc(/C=C/CN2CCN(Cc3ccc(C)o3)C(CCO)C2)ccc1O (stereo unspecified) | 55* | -6 | 3 | -4 | 12 | -1 | ?
O=c1c(Cl)c(N2CCCCC2)cnn1-c1nc2ccccc2[nH]1 | 75* | 1 | -5 | 1 | 25 | -1 | 69*
Cn1cc(-c2nc(-c3ccc4c(c3)OCO4)no2)c(=O)c2cc(F)c(N3CCOCC3)cc21 | . | . | 9 | . | . | . | .
COc1cc2c(c(OC)c1OC)-c1ccc(OC)c(=O)cc1[C@@H](N(C)CC#CCO)CC2 | 80* | -8 | 0 | 2 | 45 | 1 | 91*
Cc1ccc(SCC(=O)OCC(=O)N(CCC#N)c2ccccc2)cc1C | -12 | -4 | -9 | 6 | 7 | 1 | .
CN(C)S(=O)(=O)c1ccc(C(=O)NCC#CCOc2ccccc2C(N)=O)cc1 | . | . | -5 | . | . | . | .
Cc1nc(C)n(C(C)CNC(=O)c2ccco2)n1 (stereo unspecified) | 61* | -2 | -2 | 1 | 3 | 0 | 4
Cc1ccccc1OCC(=O)Nc1cccc(C(=O)O)c1 | 76* | 0 | 3 | -1 | 4 | 0 | 77*
Cc1cccc(-n2cnc(C(=O)NNC(=O)Nc3ccc(Cl)cc3)c2)n1 | . | . | 49 | . | . | . | .
O=C(OCC(F)(F)F)c1cccc(COc2ccc3ccccc3c2)c1 | 63* | -4 | -92 | 10 | -6 | 2 | 66*
CCN(CC)c1ccc(/C=C(/C#N)C(=O)NC(C)C)o1 | 82* | -22 | 6 | -9 | 6 | 0 | -24
CCCS(=O)(=O)c1cnc(C2COc3ccccc3O2)nc1N (stereo unspecified) | 86* | -3 | -2 | -1 | 20 | -3 | 83*
COc1ccc(-c2nnc(Nc3nc4ccc(SC)cc4s3)o2)cc1 | . | . | -13 | . | . | . | .
COc1cc(C2c3cc4c(cc3C(OC3OC5COC(c6cccs6)OC5C(O)C3O)C3COC(=O)C23)OCO4)cc(OC)c1O (stereo unspecified) | 71* | 13 | -16 | -3 | 73* | 1 | 61*
NC(=O)Cc1csc(NC(=O)C2CN(c3nc4c(C(F)(F)F)cccc4s3)C2)n1 | . | . | 4 | . | . | . | .
Cc1nn(-c2ccccc2)c(N)c1N=Nc1ccccc1 | -169 | -13 | 58 | 11 | 16 | 21 | .
COc1ccccc1NC(c1cccnc1)c1ccc2cccnc2c1O (stereo unspecified) | -24 | 11 | 94 | 1 | 0 | 11 | .
CC(CC(C)C)=NOc1nc(C)cc(C)n1 | . | . | -9 | . | . | . | .
Cc1cc(C)c(S(=O)(=O)Nc2ccc3c(c2)CCCN3S(=O)(=O)c2ccc(F)cc2)c(C)c1 | . | . | 1 | . | . | . | .
COc1nn(C)cc1C(=O)NC[C@H](OC)c1ccsc1 | . | . | -1 | . | . | . | .
COCCn1c(C)cc(C(=O)CSc2nnnn2C2CCCC2)c1C | 64* | -6 | -13 | . | . | -1 | 57*
CCOc1ccc2c(c1)C(C)=CC(C)(C)N2S(=O)(=O)c1ccc(C)cc1 | 66* | 10 | -7 | . | 27 | 11 | 87*
SMILES | PrP 5UTR inh | PrPC TRFRET | PriA SSB inh | RecA intein inh | BJeLR viability | PfHsp40 rescue | PrP 5UTR single
O=C1CCCCC1Sc1nnc(-c2ccc3c(c2)OCO3)o1 (stereo unspecified) | 55* | 6 | -26 | 4 | 6 | 0 | ?
Cn1c2ccccc2c(=O)c2ccc(C#CC3(N)CCCCC3)cc21 | -11 | 2 | -26 | i | -4 | -1 | .
N=c1ccn2c(n1)O[C@H]1[C@@H](CO)[C@H](O)O[C@H]12 | 52* | 0 | -5 | . | . | -1 | 38
O=C(O)c1ccc(N/N=C/c2ccc3nccnc3c2)cc1 | 84* | -33 | i | 2 | 24 | -2 | 85*
O=C(CSc1ccccc1)Nc1c2c(nn1-c1ccccc1)CCC2 | . | . | -3 | . | . | . | .
CN(C)C(=O)c1cc(C(=O)c2c(F)cccc2F)c[nH]1 | 68* | -5 | -6 | -1 | -3 | -1 | -14
CCOc1ccc(NC(=O)c2ccccn2)cc1 | 62* | -21 | -19 | 1 | 13 | -3 | 72*
CCOC(=O)c1c(-c2ccc(F)cc2)csc1NC(=O)Cc1cccc2ccccc12 | . | . | -10 | . | . | . | .
CSC1SCC2C(=O)N(C)C(C(C)C)C(=O)OCC(NC(=O)c3cnc4ccccc4n3)C(=O)NC(C)C(=O)N(C)C1C(=O)N(C)C(C(C)C)C(=O)OCC(NC(=O)c1cnc3ccccc3n1)C(=O)NC(C)C(=O)N2C (stereo unspecified) | 92* | 26* | -1 | . | . | 4 | 93*
O=C(NNC(=S)NC(=O)c1ccco1)c1ccc(F)cc1 | -11 | 2 | -4 | -6 | 0 | 7 | .
O=[N+]([O-])c1cccnc1Oc1ccc(F)cc1 | -20 | -10 | -1 | -2 | -4 | -2 | .
Cc1ccc(C(=O)Nc2cc3ccccc3oc2=O)cc1 | 86* | 4 | -7 | . | 35 | -2 | 86*
CN(C)CCN(C(=O)C1CC(=O)N(c2ccccc2)C1)c1nc2ccc(Cl)cc2s1 (stereo unspecified) | . | . | -9 | . | . | . | .
Cn1nc(CNC(=O)Nc2ccc3c(c2)OCO3)cc1-c1ccco1 | . | . | 0 | . | . | . | .
CC[C@@H]1C(c2ccccc2)=NN(c2ccccc2)[C@H]1C(=O)N1CCOC1=O | 62* | 11 | -52 | . | . | 0 | -36
Cc1cnc(C(=O)OC(C)C(=O)Nc2ccc(Oc3ccccc3)cc2)cn1 (stereo unspecified) | 90* | 1 | -18 | . | . | 0 | -12
Cc1ccc2nc(SC(C)C(=O)N3CCCCC3)[nH]c2c1 (stereo unspecified) | 66* | 9 | -5 | 0 | 0 | -1 | 5
O=C(c1cc([N+](=O)[O-])ccc1N1CCOCC1)N1CCN(c2ccccc2)CC1 | 81* | 4 | . | -5 | 56* | 1 | 92*
NCCNCCNCCN | 89* | -2 | -8 | -2 | -1 | 0 | -58
O=c1[nH]c(=S)[nH]c2[nH]ncc12 | . | . | 5 | . | . | . | .
CCCc1ccc(C(C)NC(=S)NCc2ccc(F)cc2)cc1 (stereo unspecified) | -8 | 2 | -12 | 3 | 2 | -1 | .
O=C(CCn1ccc(=O)[nH]c1=O)Nc1ccccc1-c1ccc(=O)[nH]n1 | . | . | -8 | . | . | . | .
CS(=O)(=O)c1ccc2nc(NCc3ccco3)sc2c1 | . | . | 28 | . | . | . | .

Bioassay records from PubChem BioAssay.
